LYPLA2 counter – LYPLA2 (human) inhibition in PME1 counter-screen | recombinant LYPLA2, FP-Rh probe fluorescence polarization | inhibition, % at 5.9 µM | actives 0.38% (n = 320,000);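 active = inhibition above the screen-wide mean plus 3 SD, limit set per campaign, cut at about 26% in these data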
Target sequence (O95372 whole entry, looked up): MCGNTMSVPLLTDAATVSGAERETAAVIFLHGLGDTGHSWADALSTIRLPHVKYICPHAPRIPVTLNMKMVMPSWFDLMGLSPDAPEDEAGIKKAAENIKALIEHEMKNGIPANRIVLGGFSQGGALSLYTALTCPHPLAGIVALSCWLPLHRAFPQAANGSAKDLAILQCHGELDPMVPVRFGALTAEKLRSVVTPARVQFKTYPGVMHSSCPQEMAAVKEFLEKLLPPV
Fam108B inh – Fam108B inhibition, counter-screen for RBBP9 inhibitors; inhibition, % at 9.51 µM; recombinant Fam108B, FP-Rh probe fluorescence polarization; actives 0.33% (n = 300,000);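 active = inhibition above the screen mean inhibition plus 3 SD, computed separately per campaign, cut at about 18% in these data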;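 also: inhibitors lower polarization as less probe binds the enzyme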
PME-1 inh – PME-1 (human) inhibition; inhibition, % at 5.9 µM; Q9Y570; recombinant PME-1, FP-Rh probe fluorescence polarization; actives 0.53% (n = 320,000);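 active = inhibition above the campaign mean of all compounds plus 3 SD, cut at about 26% in these data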;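 also: competitive labeling of PME-1 active site by serine hydrolase directed probe; inhibitors block probe labeling so polarization falls and inhibition rises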
PAD4 inh – PAD4 (human) enzyme inhibition; recombinant PAD4, RCA probe fluorescence polarization; actives 0.41% (n = 330,000); Q9UM07; inhibition, % at 6.36 µM;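 active = percent inhibition above a cutoff equal to the mean of all tested compounds plus 3 SD, cut at about 15% in these data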
LYPLA1 inh – counter-screen for PME1 inhibitors: inhibitors of human LYPLA1 | O75608 | recombinant LYPLA1, FP-Rh probe fluorescence polarization | inhibition, % at 5.9 µM | actives 0.16% (n = 320,000) | AID 2174;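 active = inhibition above the mean of all tested compounds plus 3 SD, set per campaign, cut at about 14% in these data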;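 also: inhibitors block serine hydrolase probe labeling of LYPLA1 so polarization falls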
GSTO1 counter – GSTO1 inhibition, counter-screen for RBBP9 inhibitors; P78417; actives 1.1% (n = 300,000); recombinant GSTO1, activity-based probe fluorescence polarization; inhibition, % at 5.96 µM; AID 1974;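 active = inhibition above the campaign mean inhibition plus 3 SD, cut at about 35% in these data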
Target sequence (P78417 whole entry, looked up): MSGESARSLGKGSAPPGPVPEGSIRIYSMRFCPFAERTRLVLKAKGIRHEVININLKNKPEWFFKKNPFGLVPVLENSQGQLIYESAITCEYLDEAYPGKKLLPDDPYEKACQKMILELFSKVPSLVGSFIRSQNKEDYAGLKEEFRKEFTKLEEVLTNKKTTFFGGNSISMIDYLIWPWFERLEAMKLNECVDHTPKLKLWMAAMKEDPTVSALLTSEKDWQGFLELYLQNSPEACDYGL
GSTO1 confirm – GSTO1 (human) inhibition, confirmation. AID 2176. actives 54% (n = 2,400). inhibition, % at 5.96 µM. recombinant GSTO1, probe fluorescence polarization. shares compounds with GSTO1 counter;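 active = inhibition above the primary screen's cutoff, its mean inhibition plus 3 SD, cut at about 35% in these data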;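 also: loss of polarization as inhibitors block binding of rhodamine sulfonate ester activity probe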
Of the large screens only hits and unclear results are named; the others gave an inactive call (follow-up assays come after a bar, where shown). An excerpt weighted towards active compounds, which were near 1.8% of everything screened.

CCOC(=O)c1nc(N/N=C/c2ccccc2)sc1Br	GSTO1 counter 51.0 | GSTO1 confirm inactive
c1nc(C2CCCCC2)cc2cc3c(cc12)OCO3	none (no result: LYPLA2 counter, Fam108B inh, PME-1 inh, LYPLA1 inh, GSTO1 counter)
COc1ccc(Cn2c(N)c(C#N)c3nc4ccccc4nc32)cc1OC	none
Cc1ccc2c(c1)c1nc3ccccc3nc1n2C	none
CCN1CCc2c(sc(NC(=O)Cc3ccccc3)c2C(N)=O)C1	none
O=C1CCCC2=C1C(c1ccc(O)c(O)c1)Nc1ccc3ccccc3c12 (centres undefined)	GSTO1 counter 66.7 | GSTO1 confirm inactive
CCOC(=O)c1[nH]c2ccc(OC)cc2c1NC(=O)CN1CCc2ccccc2C1	GSTO1 counter 51 | GSTO1 confirm inactive
COc1cccc(NC(=O)CSc2nnc(-c3ccco3)c(-c3ccco3)n2)c1	GSTO1 counter 50 | GSTO1 confirm inactive
O=C(CSc1nnc(-c2ccco2)c(-c2ccco2)n1)Nc1ccccc1	GSTO1 counter 42 | GSTO1 confirm inactive
CC1(C)Oc2ccc3ccc(=O)oc3c2/C(=C/NNC(N)=O)C1=O	none
Cc1ccc(NC2=C(N3CCOCC3)C(=O)c3ccccc3C2=O)cc1	GSTO1 counter 48.0 | GSTO1 confirm inactive
CCCNC(=O)c1ccc2c(=O)n3c(-c4ccc(C)cc4)csc3nc2c1	GSTO1 counter 45.8 | GSTO1 confirm inactive
O=C1c2ccccc2C(=O)C12OC2c1ccc(Cl)cc1 (centres undefined)	GSTO1 counter 44.7 | GSTO1 confirm inactive
Cc1ccc[n+](CC(=O)Nc2cccc([N+](=O)[O-])c2)c1	none
COc1ccccc1N1CCN(C(=O)CNS(=O)(=O)c2ccc(Br)s2)CC1	none
CCOC(=O)c1ccccc1NC1c2ccccc2C(=O)N1c1ccc(C)cn1 (centres undefined)	GSTO1 counter 75.7 | GSTO1 confirm inactive
Clc1ccc(-c2ccc(CNCC3CCCO3)o2)cc1 (centres undefined)	none
COC(=O)c1ccccc1NC(=O)COC(=O)CSc1nnc(N)s1	GSTO1 counter 45.0 | GSTO1 confirm inactive
Cc1cc2nc3c(nc2cc1C)CCCC3	none
Cc1cc(Br)ccc1S(=O)(=O)NCc1ccccc1	none
COc1cc(C(=O)N2CCN(C(=O)c3ccccc3)CC2)cc(OC)c1OC	none
O=C(O)CN1CCN(Cc2ccccc2F)C1=O	none
Cc1ccc(CN2CCN(Cc3cc4ccccc4o3)CC2CCO)cc1 (centres undefined)	none
Cc1ccc2nc(-c3ccc(O)c(O)c3)cn2c1	GSTO1 counter 58 | GSTO1 confirm inactive
CC1(C)CC(=O)C(C=Nc2ccc3c(c2)OCO3)=C(O)C1	none
Cc1ccc(CN=Cc2[nH]c3ccc(Br)c(Cl)c3c2O)cc1	GSTO1 counter 52 | GSTO1 confirm inactive
c1ccc(CSc2nnc(-c3ccco3)n2Cc2ccco2)cc1	none
CCN(CC)CCNc1cc(C)nc2c1C(=O)C(=O)C=C2N1CCCCC1	GSTO1 counter 77 | GSTO1 confirm 45
CN1C(=O)N(C)C2(c3ccccc3)NC(=O)NC12c1ccccc1 (centres undefined)	none
COc1ccc(CCn2c(N)c(C(=O)NCc3ccco3)c3nc4ccccc4nc32)cc1OC	GSTO1 counter 51.7 | GSTO1 confirm inactive
CCOc1ccc2c(c1)C(C)=CC(C)(C)N2C(=O)Nc1ccccc1F	GSTO1 counter 42.0 | GSTO1 confirm inactive
O=[N+]([O-])c1ccc(-c2ccc(C=Nc3cccc4ccccc34)o2)cc1	PAD4 inh 24.0, GSTO1 counter 62.8 | GSTO1 confirm inactive
CCc1cccc(OCC(O)Cn2c(N3CCCCC3)nc3c2c(=O)[nH]c(=O)n3C)c1 (centres undefined)	none
c1ccc(Nc2cccc(Nc3ccccc3)c2)cc1	none
CC(=O)c1sc(N/N=C\c2cccc(Br)c2)nc1C	none
CC(C)(O)CC[C@@H](O)[C@](C)(O)[C@H]1CC[C@@]2(O)C3=CC(=O)[C@@H]4C[C@@H](O)[C@@H](O)C[C@]4(C)[C@H]3CC[C@]12C	GSTO1 counter 39 | GSTO1 confirm inactive
O=C(CCl)Nc1ccc(-c2ccccc2)cc1	GSTO1 counter 76 | GSTO1 confirm 84

Source: PubChem
